Data published in PubChem BioAssay.
Calls of active or inactive are those of the source. Unless noted, no rule for the calls is given here.

Tests used:
[1] = resazurin metabolic signal in HepG2 cells – cell-based, resazurin fluorescence, 24 h, PK04 Diversity Set, profiling panel (AID 1172); details: HepG2 viability, higher = more signal
[2] = budding yeast growth changes without added modifier – OD600, strain BY4716, 24 h, basal condition, primary screen (AID 1173); details: S. cerevisiae BY4716 growth, OD600, 24 h; higher = more signal, called active from +8 up or from −8 down
[3] = viability profiling in MM1S myeloma cells – cell-based, resazurin fluorescence, basal, 24 h, PK04 Diversity Set, profiling panel (AID 1174); details: higher = more signal, called active from +8 up or from −8 down;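 also: MM1S multiple myeloma cell line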
[4] = biological target: Dihydroorotate dehydrogenase (quinone), mitochondrial (Plasmodium falciparum (isolate 3D7)) (UniProt Q08210); experiment: inhibition of P. falciparum DHODH – biochemical, C-terminal His tag, absorbance 600 nm, primary screen (AID 1175); details: PfDHODH enzyme, DCIP absorbance 600 nm; higher = more signal, called active from +8 up or from −8 down;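 also: recombinant parasite enzyme with a five histidine tag at its C terminus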
Chain of Dihydroorotate dehydrogenase (quinone), mitochondrial (Plasmodium falciparum (isolate 3D7)) (Q08210 whole entry, looked up): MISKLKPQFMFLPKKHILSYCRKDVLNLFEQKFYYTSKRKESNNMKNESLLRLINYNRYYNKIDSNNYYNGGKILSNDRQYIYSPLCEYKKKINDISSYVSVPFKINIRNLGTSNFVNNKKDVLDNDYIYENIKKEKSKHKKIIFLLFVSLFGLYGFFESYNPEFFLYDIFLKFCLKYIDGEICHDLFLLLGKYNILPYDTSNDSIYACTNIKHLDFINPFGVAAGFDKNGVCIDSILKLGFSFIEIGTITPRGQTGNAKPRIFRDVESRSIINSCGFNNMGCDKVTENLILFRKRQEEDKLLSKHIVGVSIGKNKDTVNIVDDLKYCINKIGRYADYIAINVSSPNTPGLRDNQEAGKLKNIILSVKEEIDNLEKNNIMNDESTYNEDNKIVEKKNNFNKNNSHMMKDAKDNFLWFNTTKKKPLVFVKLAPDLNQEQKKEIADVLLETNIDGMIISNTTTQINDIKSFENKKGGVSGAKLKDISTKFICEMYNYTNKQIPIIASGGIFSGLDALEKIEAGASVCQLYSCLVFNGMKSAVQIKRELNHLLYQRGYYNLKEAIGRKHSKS

[5] = inhibition of PAO1 biofilm formation – strain PAO1, LB-PBS medium, absorbance 600 nm, primary screen (AID 1176); details: P. aeruginosa PAO1 growth/biofilm, A600, 12 h; higher = more signal
[6] = growth modulation of vineyard yeast isolate – strain RM11-1a, OD600, basal, 24 h, primary screen (AID 1177);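 also: cultures grown under basal conditions with no added stressor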; details: S. cerevisiae RM11-1a growth, OD600, 24 h; higher = more signal, called active from +8 up or from −8 down
[7] = growth of efflux-deficient E. coli DRC39 – strain DRC39, OD650, 24 h, E. coli filamentation inducers, primary screen (AID 1178);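 also: growth measured as culture turbidity by optical density at 650 nm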; details: E. coli DRC39 acrAB, higher = more signal, called active from +8 up or from −8 down
[8] = growth of efflux-deficient E. coli DRC39 – strain DRC39, OD650, 48 h, E. coli filamentation inducers, primary screen (AID 1179);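 also: screen aims at cell division blockers that make cells filament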; details: E. coli DRC39 delta-acrAB growth, higher = more signal, called active from +8 up or from −8 down
[9] = viability profiling in RPMI8226 myeloma cells – cell-based, resazurin fluorescence, basal, 24 h, PK04 Diversity Set, profiling panel (AID 1180); details: higher = more signal;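 also: RPMI8826 multiple myeloma cell line at 5000 cells per well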
[10] = biological target: E3 ubiquitin-protein ligase XIAP (Homo sapiens) (UniProt P98170); experiment: small molecules binding XIAP protein – biophysical, small-molecule microarray, fluorescence 635 nm, primary screen (AID 1181); details: higher = more signal;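 also: score merges 667 nm emission and signal to noise over triplicate slides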
Chain of E3 ubiquitin-protein ligase XIAP (Homo sapiens) (P98170 whole entry, looked up, the tested form may be a part): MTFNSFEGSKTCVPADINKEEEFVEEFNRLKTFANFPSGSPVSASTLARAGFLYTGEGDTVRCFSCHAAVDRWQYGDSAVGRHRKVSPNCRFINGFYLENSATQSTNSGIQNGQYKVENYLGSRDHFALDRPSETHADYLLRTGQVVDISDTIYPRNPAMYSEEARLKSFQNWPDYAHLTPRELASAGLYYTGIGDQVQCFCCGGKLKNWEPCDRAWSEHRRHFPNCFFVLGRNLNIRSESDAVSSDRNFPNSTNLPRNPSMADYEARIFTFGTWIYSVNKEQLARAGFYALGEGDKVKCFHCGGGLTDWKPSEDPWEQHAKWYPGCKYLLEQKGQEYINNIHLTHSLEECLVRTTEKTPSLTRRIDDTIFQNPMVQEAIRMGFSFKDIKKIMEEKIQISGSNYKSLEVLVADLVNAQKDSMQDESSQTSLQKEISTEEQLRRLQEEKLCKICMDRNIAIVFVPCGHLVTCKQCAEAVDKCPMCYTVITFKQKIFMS

[11] = system: XIP peptide (Xip251-270) binding; experiment: XIP fragment 251-270 binding compounds – biochemical, small-molecule microarray, fluorescence 635/667 nm, 0.1 µg/mL protein, primary screen (AID 1182); details: fluorescent protein binding, 635 nm, higher = more signal, called active from +8 up or from −8 down
XIP peptide (Xip251-270) = experiment: compounds binding XIP fragment 251-270 – biochemical, small-molecule microarray, fluorescence 635/667 nm, 0.5 µg/mL protein, primary screen (AID 1183); details: fluorescence 635 nm, higher = more signal
[12] = blood-stage malaria parasite viability loss – strain 3D7, DAPI fluorescence, 100 nL, primary screen (AID 1184);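 also: parasites grown inside human red blood cells in medium with human serum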; details: P. falciparum 3D7 growth, 3 d, higher = more signal
[13] = biological target: Homeobox protein Hox-A13 (Mus musculus) (UniProt Q62424); experiment: disruptors of Hoxa13 oligonucleotide interaction – biochemical, fluorescence polarization, labeled oligonucleotide, primary screen (AID 1185); details: Hoxa13:DNA binding, 15 min, higher = more signal, called active from +8 up or from −8 down
Chain of Homeobox protein Hox-A13 (Mus musculus) (Q62424 whole entry, looked up): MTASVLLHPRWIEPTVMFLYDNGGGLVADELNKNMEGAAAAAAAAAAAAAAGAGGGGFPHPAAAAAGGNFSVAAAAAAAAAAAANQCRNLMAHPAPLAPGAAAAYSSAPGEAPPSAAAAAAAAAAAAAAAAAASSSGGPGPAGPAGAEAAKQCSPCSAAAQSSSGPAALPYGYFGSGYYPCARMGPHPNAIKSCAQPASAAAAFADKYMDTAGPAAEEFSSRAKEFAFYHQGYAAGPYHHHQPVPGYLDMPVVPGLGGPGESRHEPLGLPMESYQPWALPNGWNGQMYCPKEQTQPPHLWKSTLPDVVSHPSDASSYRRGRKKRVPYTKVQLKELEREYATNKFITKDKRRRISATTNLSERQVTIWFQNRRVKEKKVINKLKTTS

[14] = blockers of DNA damage checkpoint Chk1 activation – imaging, HeLa, hydroxyurea, phospho-Chk1 antibody, percent positive cells, primary screen (AID 1186); details: hydroxyurea-induced phospho-Chk1 immunofluorescence imaging, higher = more signal
[15] = blockers of DNA damage checkpoint Chk1 activation – imaging, HeLa, hydroxyurea, phospho-Chk1 nuclear intensity, primary screen (AID 1187); details: hydroxyurea-induced phospho-Chk1 immunofluorescence imaging, higher = more signal

| SMILES | z-score [1] | z-score [2] | z-score [3] | composite z-score [4] | z-score [5] | z-score [6] | z-score [7] | z-score [8] | z-score [9] | composite z-score [10] | composite z-score [11] | composite z-score (XIP peptide (Xip251-270)) | z-score [12] | z-score [13] | z-score [14] | z-score [15] |
| --- | --- | --- | --- | --- | --- | --- | --- | --- | --- | --- | --- | --- | --- | --- | --- | --- |
| C=C(CCCC)C(=O)CC[C@@H](OC(=O)c1ccccc1-c1ccccc1C(=O)O)c1ccc(CO)o1 | 0.0232 | -0.712 (inactive) | 0.225 (inactive) | -2.93 (inactive) | 1.32 (inactive) | -0.279 (inactive) | -0.079 (inactive) | -0.218 (inactive) | -0.0459 | 0.0842 | 0.412 (inactive) | 0.432 | 1.61 | -5.58 (inactive) | 0.629 (inactive) | 0.717 (inactive) |
| O=C1OCC=C[C@H]2OC34C=CCN(CCN5CCOCC5)C(=O)[C@H]3N(CCCCCCO)C(=O)[C@@H]4[C@@H]12 (some centres undefined) | -0.151 | -0.0603 (inactive) | 0.501 (inactive) | -1.97 (inactive) | -0.677 (inactive) | -0.762 (inactive) | -0.193 (inactive) | 0.0937 (inactive) | 0.406 | 0.232 | 0.304 (inactive) | -0.291 | -0.448 | -7.09 (inactive) | -1.52 (inactive) | -1.21 (inactive) |
| COc1cc(NN2C(C(O)c3ccccc3)C=CC3C(=O)N(c4ccccc4)C(=O)C32)cc(OC)c1OC (centres undefined) | -1.04 | 0.887 (inactive) | -0.417 (inactive) | -1.37 (inactive) | -0.0751 (inactive) | 0.0729 (inactive) | 0.32 (inactive) | 0.8 (inactive) | -0.827 | 0.219 | 0.396 (inactive) | 0.774 | -0.634 | -4.58 (inactive) | 0.124 (inactive) | -0.0995 (inactive) |
| C=C(/C(=C/C[C@@H](OC(=O)c1ccncc1)c1ccc(CO)o1)c1cc(C(=O)OC)ccc1OC)C(C)C | -0.512 | -0.128 (inactive) | -0.51 (inactive) | -1.49 (inactive) | 0.519 (inactive) | -0.0289 (inactive) | 0.885 (inactive) | 0.64 (inactive) | -0.533 | -0.187 | 0.18 (inactive) | 0.813 | -1.01 | -4.08 (inactive) | -0.471 (inactive) | 0.811 (inactive) |
| CO[C@H]1O[C@H](CO)[C@@H](OC(=O)Nc2ccc(C(F)(F)F)cc2)[C@H](OC(=O)Nc2ccccc2)[C@@H]1OC(=O)Nc1ccccc1 | -0.5 | -0.332 (inactive) | -1.34 (inactive) | -0.798 (inactive) | 0 (inactive) | 0.0212 (inactive) | 0.886 (inactive) | -0.053 (inactive) | -0.771 | 0.0468 | 0.384 (inactive) | 0.62 | -0.0799 | -5.23 (inactive) | 0.666 (inactive) | 0.389 (inactive) |
| Cc1ccc(F)cc1S(=O)(=O)N[C@@H]1CCN(Cc2ccc(C(F)(F)F)cc2)C1 | -0.29 | -10.8 (active) | -0.529 (inactive) | -0.315 (inactive) | -0.553 (inactive) | 0.338 (inactive) | 0.0136 (inactive) | -1.2 (inactive) | -0.979 | -0.177 | 0.0254 (inactive) | -0.496 | -0.433 | -5.99 (inactive) | -0.619 (inactive) | -0.441 (inactive) |
| COc1ccc([Si](C)(C)[C@@H]2[C@@H](CCO)O[C@]3(C(=O)N(Cc4cccc(N(C=O)c5ccccc5)c4)c4ccccc43)[C@H]2C)cc1 | -2.41 | 1.27 (inactive) | -3.21 (inactive) | -0.82 (inactive) | -0.0818 (inactive) | 4.68 (inactive) | -0.818 (inactive) | -1.62 (inactive) | -2.73 | 0.0449 | 1.31 (inactive) | 0.675 | -2.51 | -0.551 (inactive) | -0.79 (inactive) | -0.438 (inactive) |
| CCCCCCC#C[Si](O[C@H](c1ccccc1)c1cn([C@H](C)c2ccccc2)nn1)(C(C)C)C(C)C | 1.94 | 0.243 (inactive) | 2.59 (inactive) | -0.204 (inactive) | -0.443 (inactive) | 0.53 (inactive) | -0.0375 (inactive) | 0.622 (inactive) | 3.6 | -0.359 | -0.131 (inactive) | -0.012 | 0.308 | 0.337 (inactive) | -0.341 (inactive) | -0.487 (inactive) |
| CCCC[C@H]1OB(O)C[C@H]2C1=C(COc1ccccc1)C[C@H]1C(=O)N(Cc3ccccc3)C(=O)[C@H]12 | 0.552 | -1.91 (inactive) | 0.804 (inactive) | -1.25 (inactive) | -0.802 (inactive) | -0.0955 (inactive) | 0.875 (inactive) | -0.281 (inactive) | 0.421 | 0.0617 | -0.0195 (inactive) | -0.0475 | 0.589 | -6.65 (inactive) | 0.0918 (inactive) | 0.206 (inactive) |
